Screening data (PubChem)
Most compounds without a hit are left out; they make up all but 5.5% or so of the library.
Integrin act MD – qHTS for Activators of Integrin-Mediated Alleviation for Muscular Dystrophy. alpha7betagal myoblasts, beta-gal FDG fluorescence, 48 h. Potency, µM (titrated, usually from 38.3 µM), for the others: at the top dose activation, most hits filed as activators. actives 0.064% (n = 350,000). AID 624291, 2012;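 also: 100% = response of the positive control SU9516; nearly all actives have a fitted effect of over 60% in size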
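Alpha7betagal+/- myoblasts (passage 13) were plated 16-24 hr, then exposed to compounds (1:260 dilution of DMSO stock) for 48 hours at 37C. After MPER lysis, β-galactosidase reporter activity was read as FDG fluorescence (ex 480/em 540) after 30 minutes.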
uPA generation – qHTS for Inhibitors of Cell Surface uPA Generation. Potency, µM (series often up to 38.3 µM), for the others: top-dose activity change, negative = inhibition, actives largely listed as inhibitors. actives 0.31% (n = 330,000). cell surface uPA generation assay, qHTS; active = well fitted inhibition curve with a large enough effect; inconclusive = small, poorly fitted or top-dose-only effect; inactive = no such curve, though single readings can be large or run the other way; tested in mouse RAW 264.7 cells; also: % is scaled to controls: 0 for no effect and ±100 for the full control effect; nearly all actives have a fitted effect of over 55% in size
Gal4-VP16 FLuc – VP16 counterscreen qHTS for inhibitors of ROR gamma transcriptional activity; Drosophila S2 Gal4-VP16 UAS-luciferase, luminescence, 20 h; Potency, µM (doses to about 53.6 µM), inactives show at the top dose activity, negative = inhibition, actives largely listed as inhibitors; actives 3.5% (n = 310,000);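 also: Gal4-VP16 expression switched on by copper sulfate through the metallothionein promoter; % is scaled to controls: 0 for no effect and ±100 for the full control effect; nearly all actives have a fitted effect of over 50% in size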
Chronic BCR inh – qHTS Assay to Find Inhibitors of Chronic Active B-Cell Receptor Signaling | ABC-DLBCL IkBa-CBG/CBR reporter, luminescence ratio, 4 h | Potency, µM (top dose mostly 46.1 µM), for the others: at the highest dose activity change, negative = inhibition, actives largely listed as inhibitors | actives 0.05% (n = 340,000) | AID 493014, 2011; active = well fitted inhibition curve with a large enough effect in the signal ratio, with a control signal flat, not every such curve was filed as active; inconclusive = small, poorly fitted or top-dose-only effect, or effect the other way, or a change in a side signal; the % refers to the signal ratio;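 also: plate controls were basal doxycycline-induced cells for no effect and cells given 10 µM MG132 for full effect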
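Cell line TMD8 (human ABC DLBCL), stably expressing tet-inducible CBG68-IkBa fusion and CBR; IMDM/0.5% FBS; cpd up to 46 uM; dox induction, 4 h, 37C/5% CO2; dual luminescence; green/red ratio; MG132 control.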
RORgamma inh – qHTS for inhibitors of ROR gamma transcriptional activity. Nuclear receptor ROR-gamma (Mus musculus), P51450. Drosophila S2 Gal4-RORgamma UAS-luciferase reporter, 20 h. Potency, µM (titrated, usually from 53.6 µM), for inactives: at the top dose activity change, negative = inhibition, hits mostly inhibitors. actives 5.4% (n = 310,000). AID 2551, 2010; also: % is scaled to controls: 0 for no effect and ±100 for the full control effect; nearly all actives have a fitted effect of over 60% in size
Target sequence (P51450 whole entry, looked up, the tested form may be a part): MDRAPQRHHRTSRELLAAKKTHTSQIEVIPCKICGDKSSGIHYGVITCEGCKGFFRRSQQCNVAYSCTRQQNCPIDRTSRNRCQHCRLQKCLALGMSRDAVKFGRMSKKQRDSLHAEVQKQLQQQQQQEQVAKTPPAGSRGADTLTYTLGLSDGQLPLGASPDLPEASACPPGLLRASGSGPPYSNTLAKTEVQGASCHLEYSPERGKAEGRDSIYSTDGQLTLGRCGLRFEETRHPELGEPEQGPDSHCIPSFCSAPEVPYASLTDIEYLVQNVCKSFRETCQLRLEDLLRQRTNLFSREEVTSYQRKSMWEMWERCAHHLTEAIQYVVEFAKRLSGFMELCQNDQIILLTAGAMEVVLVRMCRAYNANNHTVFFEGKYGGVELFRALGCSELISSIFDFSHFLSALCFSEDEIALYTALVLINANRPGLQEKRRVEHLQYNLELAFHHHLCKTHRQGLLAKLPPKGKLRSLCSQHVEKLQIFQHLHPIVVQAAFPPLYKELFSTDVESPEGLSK
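Schneider cells (Drosophila), stable Gal4 DBD–ROR gamma + UAS-luc; 1 hr cmpd preincubation; Cu2+ induction 700 uM final; 20 hr ambient; luminescence.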
Mito fusion act – qHTS Assay for Small Molecule Inhibitors of Mitochondrial Division or Activators of Mitochondrial Fusion; S. cerevisiae fusion-defective mutant growth rescue, CellTiterGlo 48 h; Potency, µM (titrated, usually from 46.1 µM), for inactives: at the top dose growth rescue (activation), hits mostly activators; actives 0.23% (n = 320,000); AID 485298, 2010; also: % of control where 0% means no effect; nearly all actives have a fitted effect of over 45% in size
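Growth-rescue viability read-out: after 48 h at the non-permissive 37C in glycerol/ethanol YPEG, yeast mitochondrial fusion mutants are measured by CellTiterGlo luminescence; compounds (23 nl pinned per well) restoring growth score as division inhibitors or fusion activators.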
Numbers without * were called inactive; ? = inconclusive; . = no result shown; [ ] = remark or other dose. Unless noted, calls follow the shape of the dose curve; as a rule, active = well fitted curve in the direction sought with a large enough effect; inconclusive = small, poorly fitted or top-dose-only effect, or another doubt; inactive = no such curve, though single readings can be large; an effect the other way counts as inactive or inconclusive. Potency is read from the fitted curve at half-maximal effect.

SMILES | Integrin act MD | uPA generation | Gal4-VP16 FLuc | Chronic BCR inh | RORgamma inh | Mito fusion act
Cc1cc2cc(CNC(=S)NCc3ccccc3)ccc2n1C | 8% | 0% | ? | -1% | 18µM* | -6%
COc1ccc(S(=O)(=O)N=Nc2c(O)[nH]c3ccccc23)cc1 | -19% | -1% | 3% | -1% | 19% | ?
CC1CCC2C(=O)N(c3ccc(Cc4ccncc4)cc3)C(=O)C2C1 (stereo not given) | -38% | -2% | 6.3µM* | 3% | 11µM* | 0%
FC(F)C(F)(F)c1cc(-c2ccc(Cl)cc2)n[nH]1 | -1% | -8% | 2% | -23% | 20% | 8%
COc1ccc(-c2c[n+]3c(n2-c2ccc(C)cc2)CCCCC3)cc1 | 0% | -18% | 11µM* | ? | -61% | -1%
COc1ccc2nc(NC(=O)c3ccc([N+](=O)[O-])o3)sc2c1 | -56% | -7% | 11µM* | ? | ? | -18%
Cc1cc(C)n(-c2ccc(C(=O)OC(C)C)cc2)n1 | 9% | 1% | 4% | ? | 0% | 2%
Cc1ccc(-n2c(SCc3ccc([N+](=O)[O-])cc3)nc3ccccc3c2=O)cc1 | 2% | . | -4% | 1% | 34% | 4%
O=C(Nc1ccc(Cl)cn1)C1CCN(c2ncnc3c2nc2n3CCCCC2)CC1 | -31% | -6% | ? | ? | ? | -3%
CCN(CC)S(=O)(=O)c1ccc(-c2cn3cc(Cl)ccc3n2)cc1 | ? | -8% | ? | 9% | 13% | 1%
COC1(c2ccccc2)NC(=S)NN=C1c1ccccc1 (stereo not given) | -14% | 6% | ? | -3% | 11µM* | 10%
O=C(NCC(=O)N(c1cccc(F)c1)C(C(=O)NCC1CCCO1)c1ccccc1)c1ccco1 (stereo not given) | 16% | -1% | 3% | 1% | 6.3µM* | -2%
COc1ccc(-n2c(CCc3ccccc3)nnc2SCC(=O)c2ccccc2)cc1 | 13% | 0% | -22% | -2% | -52% | 8%
CC12CC3CC(C)(C1)CC(C(=O)NC(=S)N1CCOCC1)(C3)C2 | 2% | -5% | 2.8µM* | 14% | 1.1µM* | 8%
Cc1ccccc1N1CCN(Cc2nc(Cc3ccccc3)no2)CC1 | 1% | 6% | 6% | -5% | 22% | 25%
COCCNC(=O)CN1CCC(NC(=O)c2ccco2)CC1 | -1% | 0% | ? | ? | 13µM* | 1%
COCCNC(=S)N/N=C(\C)c1ccc(O)cc1 | -43% | -2% | ? | -10% | 22µM* | -3%
Cc1ccc(/C=N/NC(=O)c2ccc3ccccc3c2)s1 | -22% | 4.5µM* | 5µM* | ? | 3.5µM* | 0%
Cc1sc2ncnc(N3CCN(c4ncccn4)CC3)c2c1C | 43% | 3% | -2% | 5% | -23% | 1%
CC[C@H](C)[C@H](NC(=O)[C@H](CCC(=O)O)NC(=O)[C@H](CO)NC(=O)[C@@H](NC(=O)[C@H](C)N)C(C)C)C(=O)N[C@@H](CCC(N)=O)C(=O)N[C@@H](CC(C)C)C(=O)N[C@@H](CCSC)C(=O)N[C@@H](Cc1cnc[nH]1)C(=O)N[C@@H](CC(N)=O)C(=O)N[C@@H](CC(C)C)C(=O)NCC(=O)N[C@@H](CCCCN)C(=O)N[C@@H](Cc1cnc[nH]1)C(=O)N[C@@H](CC(C)C)C(=O)N[C@@H](C)C(=O)N[C@@H](CO)C(=O)N[C@H](C(=O)N[C@@H](CCC(=O)O)C(=O)N[C@@H](CCCNC(=N)N)C(=O)N[C@@H](CCSC)C(=O)N[C@@H](CCC(N)=O)C(=O)N[C@@H](Cc1c[nH]c2ccccc12)C(=O)N[C@@H](CC(C)C)C(=O)N[C@@H](CCCNC(=N)N)C(=O)N[C@@H](CCCCN)C(=O)N[C@@H](CCCCN)C(=O)N[C@@H](CC(C)C)C(=O)N[C@@H](CCC(N)=O)C(=O)N[C@@H](CC(=O)O)C(=O)N[C@H](C(=O)N[C@@H](Cc1cnc[nH]1)C(=O)N[C@@H](CC(N)=O)C(=O)N[C@@H](Cc1ccccc1)C(=O)O)C(C)C)C(C)C | . | . | 4% | . | 21% | .
Cn1c(=N)n(CC(=O)c2ccc(Br)cc2)c2ccccc21 | ? | -3% | . | . | . | .
Cc1ccc(NS(=O)(=O)c2cc3c4c(cccc4c2)C(=O)NC3=O)cc1C | -50% | -4% | ? | ? | ? | -3%
N#CCCn1c(=O)cnc2cnc(Oc3ccccc3)nc21 | . | . | -6% | . | 2% | .
Cc1ccc(/C=C2\SC(=S)N(CCCC(=O)Nc3nccs3)C2=O)cc1 | 33% | -3% | -1% | ? | 20% | 1%
O=C(NC(c1ccc(Cl)cc1)c1cc(Cl)c2cccnc2c1O)c1cccnc1 (stereo not given) | -29% | 0% | 0.71µM* | 1% | 0.71µM* | 30%
CCN1C(=O)[C@H]2[C@H]3[C@H](O)[C@H](O)C/C(=N/OCC(C)C)[C@H]3CC[C@@H]2C1=O | . | . | 2%[10 µM] | . | -20%[10 µM] | .
Cc1ccc2ncnc(Oc3ncccc3NC(=O)C(C)(C)C)c2c1 | 23% | -3% | -8% | 4% | 0% | 0%
NS(=O)(=O)c1ccc(CNC(=O)CNC(=O)c2ccc(Br)o2)cc1 | 13% | -1% | -1% | 12% | -1% | -5%
